Records with an inconclusive call do not appear. Activity calls are given as the source filed them. Calls come from the whole dose curve; as a rule, active = well fitted curve in the direction sought with a large enough effect; inconclusive = small, poorly fitted or top-dose-only effect, or another doubt; inactive = no such curve, though single readings can be large; an effect the other way counts as inactive or inconclusive.

The values below come from PubChem BioAssay (NCATS).

For experiment [1], the target named is Glutathione peroxidase 1 (Homo sapiens) (UniProt P07203). The experiment can be described thus: Primary qHTS Assay for Inhibitors of Recombinant Selenoprotein Glutathione Peroxidase 1 (GPX1) (AID 1845191). Note: nearly all actives have a fitted effect of over 65% in size. Note: potency is the fitted concentration of half-maximal effect. The procedure, abridged: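 Recombinant GPX1 (10 nM final) was preincubated with compound for 30 min at room temperature, then reacted with 1 mM GSH, 0.5 mM CHP, 0.5 mM NADPH and 100 nM glutathione reductase; NADPH fluorescence (340/450 nm) was read at 0 and 15 min.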
Sequence of Glutathione peroxidase 1 (Homo sapiens) (P07203 whole entry, looked up): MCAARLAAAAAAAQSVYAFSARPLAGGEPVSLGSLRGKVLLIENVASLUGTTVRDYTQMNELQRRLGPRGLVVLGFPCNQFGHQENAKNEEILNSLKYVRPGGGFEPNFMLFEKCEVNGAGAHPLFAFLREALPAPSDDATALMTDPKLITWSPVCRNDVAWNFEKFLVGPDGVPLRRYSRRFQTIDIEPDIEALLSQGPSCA

In experiment [2] the target is Phospholipid hydroperoxide glutathione peroxidase GPX4 (Homo sapiens) (UniProt P36969). Put plainly: Primary qHTS Assay for Inhibitors of Recombinant Selenoprotein Glutathione Peroxidase 4 (GPX4) (AID 1845192). Note: nearly all actives have a fitted effect of over 65% in size. The procedure, abridged: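 GR-coupled readout: 100 nM GR, 1 mM GSH, 0.5 mM NADPH; NADPH fluorescence (ex 340/em 450 nm) read at t=0 and after 15 min RT. GPX4 200 nM, preincubated 30 min with compound; substrate 0.5 mM CHP.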
Sequence of Phospholipid hydroperoxide glutathione peroxidase GPX4 (Homo sapiens) (P36969 whole entry, looked up): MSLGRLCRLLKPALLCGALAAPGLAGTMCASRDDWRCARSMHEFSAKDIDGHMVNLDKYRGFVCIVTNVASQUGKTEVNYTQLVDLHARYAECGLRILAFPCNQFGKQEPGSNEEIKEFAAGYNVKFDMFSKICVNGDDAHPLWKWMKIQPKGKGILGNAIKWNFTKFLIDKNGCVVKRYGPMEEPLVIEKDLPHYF

The nature of experiment [3]: Quantitative High-Throughput drug screen in 47 multiple myeloma cell lines against the NCATS MIPE library collection: FR4_PLB cell viability assay (AID 1918924; note: nearly all actives have a fitted effect of over 35% in size; note: potency is the fitted concentration of half-maximal effect). The procedure, abridged: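 Viability readout: CellTiter-Glo luminescence following 5 min room-temperature incubation with reagent. Prior exposure: 48 h, 37C, humidified 5% CO2, 500 cells per well.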
Experiment [4] concerns the target Luciferin 4-monooxygenase (Photinus pyralis) (UniProt P08659). The experiment can be described thus: Primary firefly luciferase (FLuc) qHTS assay for identification of artifact compounds. (AID 1845220). Note: nearly all actives have a fitted effect of over 60% in size. Note: potency is the fitted concentration of half-maximal effect. An outline of the steps: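 qHTS, 15 min compound preincubation with substrate (10 uM luciferin, 10 uM ATP) at RT, then 10 nM FLuc; 5 min; luminescence; % inhibition vs no-enzyme/DMSO controls, 4-parameter Hill fit.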

In experiment [5] the test system is Nanoluciferase (engineered Oplophorus gracilirostris luciferase). Put plainly: Primary Nanoluciferase (NLuc) qHTS assay for identification of artifact compounds. (AID 1845222). Note: potency is the fitted concentration of half-maximal effect. An outline of the steps: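 Luminescence read-out of secreted NLuc in S16 cell conditioned medium (1:55); compounds tested with 15 min RT preincubation, then Nano-Glo substrate 1:100, 5 min. % inhibition vs no-enzyme and DMSO controls, 4-parameter Hill fit.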

Experiment [6] is described as follows: Primary redox qHTS assay for identification of artifact compounds. (AID 1845223). An outline of the steps: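 Amplex Red (25 uM) and HRP (250 mU/mL) in HBSS, with compounds for 15 min, then 250 uM DTT for 30 min, room temperature, dark. Fluorescence 525/598 nm read; normalized to DMSO and 10 uM DA3003; Hill fit.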
Experiment [7] is described as follows: Quantitative High-Throughput drug screen in 47 multiple myeloma cell lines against the NCATS MIPE library collection: Delta47_JCRB cell viability assay (AID 1918925; note: nearly all actives have a fitted effect of over 45% in size; note: potency is the fitted concentration of half-maximal effect). An outline of the steps: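 Steps: seed 500 cells per well; pin-transfer MIPE 4.0 library; incubate 48 h at 37C, 5% CO2, humidified; add CellTiter-Glo, 5 min room temperature; read luminescence.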

Experiment [8] in a line: Primary fluorescence-based thiol-reactive (MSTI) qHTS assay for identification of artifact compounds. (AID 1845221).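 Note: series mostly up to about 54 µM; thiol-reactive compounds lower the probe fluorescence signal; nearly all actives have a fitted effect of over 65% in size.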 The procedure, abridged: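 In PBS pH 7.4 with 2% DMSO, each compound met 4 uM MSTI for one hour at ambient temperature, shielded from light, before fluorescence detection.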

As to `N#Cc1ccc(NC(=O)Nc2ccccc2Br)c2n[nH]nc12`, the Potency entry in experiment [1], in experiment [2] and in experiment [3] was “inactive” in each case.

For `Cc1c(NC(=O)c2ccc(C(C)(C)C)cc2)cccc1-c1cn(C)c(=O)c(Nc2ccc(C(=O)N3CCOCC3)cc2)n1`, the Potency result in experiment [1], in experiment [2] and in experiment [5] was “inactive” each time. Moreover, the Potency in experiment [4] was 5.88 µM (active); in experiment [3] it was 23.5 µM (active); in experiment [7], 23.5 µM (active). Besides, the compound was called inactive in experiment [6].

For the compound `O=C(Nc1cccc(Br)c1)c1cccc(S(=O)(=O)N2CCCCCC2)c1`, the Potency entry in experiment [1], in experiment [2], in experiment [4], in experiment [8] and in experiment [5] was “inactive” in each case. In addition, in experiment [6], the compound was classed as inactive. Also, the Potency in experiment [7] was 18.7 µM (active).

In the case of `CC(C(=O)O)c1ccc(-c2ccccc2)c(F)c1` (stereo not drawn), the Potency result in experiment [1], in experiment [2] and in experiment [3] was “inactive” each time.

In the case of `O=C(CCCCCCC(=O)Nc1ccccc1)NO`, the Potency entry in experiment [1], in experiment [2], in experiment [4] and in experiment [5] was “inactive” each time. Further, the call in experiment [6] was inactive. Moreover, the figures for the Potency in experiment [3] and in experiment [7] were 2.35 µM (active) and 1.32 µM (active), respectively.

Turning to `O=C(O)c1cc(-c2ccccc2)nc2ccccc12`, the Potency entry in experiment [1], in experiment [2], in experiment [8] and in experiment [5] was “inactive” in each case. Further, the result in experiment [6] was inactive.

`O=C(Nc1ccccc1Br)N[C@@H]1CCN(c2ccc(C(F)(F)F)cn2)C1`: the Potency result in experiment [1], in experiment [2] and in experiment [3] was “inactive” each time.

Take `O=C(O)c1ccccc1C(=O)Nc1ccc(-c2ccccc2)cc1`: the Potency result in experiment [1], in experiment [2] and in experiment [3] was “inactive” each time. For the same compound, the Potency in experiment [4] and in experiment [5] was 23.9 µM (active) each time. In addition, in experiment [6], the outcome was inactive.

Consider `N#C[C@H]1C[C@H]2C[C@@H]2N1C(=O)[C@@H](N)C12CC3CC(CC(O)(C3)C1)C2`, for which the Potency entry in experiment [1], in experiment [2] and in experiment [3] was “inactive” each time.

For the compound `COc1cc(NC(=O)c2ccc(-c3ccc(Cl)cc3)o2)cc(OC)c1`, the Potency entry in experiment [1], in experiment [2] and in experiment [3] was “inactive” each time.

On to `O=c1cc(-c2ccccc2)oc2cc(O)cc(O)c12`, for which the Potency entry in experiment [1], in experiment [2] and in experiment [3] was “inactive” in each case.

Take `Cc1cnc(C(=O)O)c[n+]1[O-]`: the Potency result in experiment [1], in experiment [2] and in experiment [3] was “inactive” each time.

As to `Cc1ccccc1C(C(=O)NC1CCCCC1)N(C(=O)Cn1ccnc1C)c1cccc(F)c1` (stereo not drawn), the Potency entry in experiment [1], in experiment [2], in experiment [4], in experiment [8] and in experiment [5] was “inactive” each time. The result in experiment [6] was inactive. The Potency in experiment [7] is 11.8 µM (active).

With `O=c1cc(-c2cccc3c2Sc2ccccc2S3)oc(N2CCOCC2)c1`, the Potency result in experiment [1] and in experiment [2] was “inactive” each time. Besides, the Potency in experiment [3] is 26.4 µM (active).

Take `COc1cc(N2CCC(N3CCN(C)CC3)CC2)ccc1Nc1ncnc(Nc2ccccc2S(=O)(=O)C(C)C)n1`: the Potency entry in experiment [1], in experiment [2], in experiment [4] and in experiment [5] was “inactive” throughout.

For the compound `CNC(=O)c1ccc2cc(C3(O)CCn4cncc43)ccc2c1` (stereo not drawn), the Potency result in experiment [1], in experiment [2], in experiment [4], in experiment [8], in experiment [5] and in experiment [3] was “inactive” throughout. Moreover, the Potency result in experiment [7] was “inactive”. The result in experiment [6] was inactive.

As for `CCCCCNC(=O)N1CCC(CN(Cc2ccc(Cl)cc2)Cc2ccc([N+](=O)[O-])s2)C1` (stereo not drawn), the Potency in experiment [1] is 2.05 µM (active); in experiment [3], 23.5 µM (active). In addition, the Potency result in experiment [2] was “inactive”.

`COc1cc2c(cc1OC)CN(CCc1ccc(NC(=O)c3cc(OC)c(OC)cc3NC(=O)c3cnc4ccccc4c3)cc1)CC2`: the Potency entry in experiment [1], in experiment [2], in experiment [4], in experiment [8], in experiment [5] and in experiment [3] was “inactive” throughout. Further, the call in experiment [6] was inactive. In addition, in experiment [7], the Potency is 13.2 µM (active).

For `O=c1c(O)c(-c2ccc(O)cc2)oc2cc(O)cc(O)c12`, the Potency result in experiment [1], in experiment [2] and in experiment [3] was “inactive” throughout. In addition, the Potency in experiment [7] is 20.9 µM (active).

As for `CN1[C@@H]2CCC[C@@H]1CC(NC(=O)c1nn(C)c3ccccc13)C2` (stereo partly drawn), the Potency entry in experiment [1], in experiment [2], in experiment [3] and in experiment [7] was “inactive” throughout.

On to `O=C(N[C@@H](c1ccccc1)[C@@H]1CCCCN1)c1cccc(C(F)(F)F)c1Cl`, for which the Potency result in experiment [1], in experiment [2] and in experiment [3] was “inactive” in each case. The Potency in experiment [7] was 14.8 µM (active).

`COc1ccc2cc(-c3nc(-c4ccc(S(C)=O)cc4)[nH]c3-c3ccncc3)ccc2c1` (stereo not drawn): the Potency result in experiment [1], in experiment [4], in experiment [8] and in experiment [5] was “inactive” in each case. Further, the result in experiment [6] was inactive.

Take `CC(C)(C)COc1ccc(-n2cc(C(=O)O)cn2)cc1C#N`: the Potency result in experiment [1], in experiment [2], in experiment [3] and in experiment [7] was “inactive” throughout.

In the case of `C[C@]12CCC3c4ccc(O)cc4CCC3C1CCC2=O` (stereo partly drawn), the Potency entry in experiment [1], in experiment [2] and in experiment [7] was “inactive” throughout. Also, the Potency in experiment [3] is 1.87 µM (active).

On to `O=C(NOCC(O)CO)c1cc(Br)c(F)c(F)c1Nc1ccc(I)cc1F` (stereo not drawn), for which the Potency entry in experiment [1] and in experiment [3] was “inactive” throughout.

In the case of `c1ccc2c(Cc3c[nH]c4ccccc34)c[nH]c2c1`, the Potency result in experiment [1] and in experiment [2] was “inactive” in each case. In addition, the Potency in experiment [3] was 20.9 µM (active); in experiment [7], 0.935 µM (active).

Turning to `CCCCCCCCCCCC1=C(O)C(=O)C=C(O)C1=O`, the Potency entry in experiment [1] is “inactive”. Also, the Potency in experiment [3] was 20.9 µM (active); in experiment [7], 3.32 µM (active).

In the case of `O=C(NCc1ccncc1)C12C[C@H]3C[C@@H](C1)CC(c1ccc(Cl)cc1)(C3)C2`, the Potency entry in experiment [1] and in experiment [2] was “inactive” in each case. Moreover, the Potency in experiment [3] is 14.8 µM (active); in experiment [7] it was 16.6 µM (active).

`CO[C@H]1C(=O)[C@]2(C)[C@@H](OC)C[C@H]3OC[C@@]3(OC(C)=O)[C@H]2[C@H](OC(=O)c2ccccc2)[C@]2(O)C[C@H](OC(=O)[C@H](O)[C@@H](NC(=O)OC(C)(C)C)c3ccccc3)C(C)=C1C2(C)C`: the Potency entry in experiment [1], in experiment [2], in experiment [3] and in experiment [7] was “inactive” in each case.
